Experimental findings from the supplement of paper PMC9262897, “Low-cost anti-mycobacterial drug discovery using engineered E. coli” (Nature Communications, 2022) are described below.

Common to all, as to assay: growth (OD600 after 10 h); higher = more growth (less inhibition)
Assay [1] concerns E. coli TESEC Alr+ wild-type control. The conditions noted are these: compound 0.1 mM; raw OD600 reference: median of DMSO wells 0.241, cell-free background 0.041. The method, then:
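TESEC Mtb Alr E. coli, or the Alr+ wild-type control, in 384-well plates with Prestwick library compounds at 0.1 mM and 1% DMSO, across arabinose induction levels of 1E3 to 1E7 nM. Growth is read as OD600 after 10 h at 37 °C in triplicate biological replicates.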

The test system of assay [2] is E. coli TESEC Mtb Asd. The conditions noted are these: compound 0.1 mM. Here is the method:
(§1)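 TESEC E. coli strains in which the native enzyme is deleted and replaced by arabinose-inducible Mtb Asd, DapB, CysH or TrpD, each grown in its selective medium. Strains were screened against the Prestwick library at 0.1 mM and 1% DMSO in 384-well format at low and high arabinose induction. Growth is read as OD600 after 10 h in triplicate.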

The subject of assay [3] is E. coli TESEC Mtb DapB. The conditions noted are these: compound 0.1 mM. The method, then: as §1
The test system of assay [4] is E. coli TESEC Mtb Alr. The conditions noted are these: compound 0.1 mM. Here is the method:
(§2)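 TESEC Mtb Alr E. coli (ΔaraC ΔtolC ΔentC Δalr ΔdadX, arabinose-inducible Mtb Alr) or the Alr+ wild-type control strain, grown in defined M9-fructose medium without D-alanine in 96-well plates with Prestwick library compounds at 0.1 mM and 1% DMSO. Low Alr induction is 0.1 µM arabinose and high induction is 10 mM arabinose.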

In assay [5] the test system is E. coli TESEC Alr+ wild-type control. The conditions noted are these: compound 0.1 mM; raw OD600 reference: median of DMSO wells 0.49, cell-free background 0.052. The method, then: as §2
[6] abbreviates: arabinose induction (level): High, raw OD600 reference: median of DMSO wells 0.331, cell-free background 0.041.
Where [7] appears, read: arabinose induction (level): Low, raw OD600 reference: median of DMSO wells 0.417, cell-free background 0.041.
Setting [8] is: arabinose induction (level): High, raw OD600 reference: median of DMSO wells […], cell-free background 0.041.
The mark [9] stands for this setting: arabinose induction (level): Low, raw OD600 reference: median of DMSO wells 0.227, cell-free background 0.041.
[10] abbreviates: arabinose 100 nM, raw OD600 reference: median of DMSO wells 0.413, cell-free background 0.052.
[11] abbreviates: arabinose 10000000 nM, raw OD600 reference: median of DMSO wells […], cell-free background 0.052.

Counter-ions that a name gives are not always drawn. ± gives the standard deviation of the averaged measurements.

Turning to `Cc1cc(C(=O)NNCc2ccccc2)no1` [Isocarboxazid], the growth in assay [1] amounted to 0.253 ± 0.0036; in assay [2] (setting [6]) it was 0.492 ± 0.0092; in assay [2] (setting [7]), 0.441 ± 0.039; in assay [3] (setting [8]), 0.211 ± 0.023; in assay [3] (setting [9]), 0.239 ± 0.035; in assay [4] (setting [10]), 0.402 ± 0.014. In addition, the growth in assay [4] (setting [11]) came to 0.362 ± 0.013.

For the molecule `CN(C/C=C/c1ccccc1)Cc1cccc2ccccc12` [Naftifine hydrochloride], the growth in assay [1] is 0.0432 ± 0.0006; in assay [2] (setting [6]), 0.269 ± 0.035; in assay [2] (setting [7]), 0.313 ± 0.069; in assay [4] (setting [10]), 0.266 ± 0.14; in assay [4] (setting [11]) it was 0.052 ± 0.0013.

As to `C#C[C@]1(OC(C)=O)CC[C@H]2[C@@H]3CCC4=C[C@@H](OC(C)=O)CC[C@@H]4[C@H]3CC[C@@]21C` [Ethynodiol diacetate], the growth in assay [1] was 0.174 ± 0.0051; in assay [2] (setting [6]), 0.221 ± 0.012; in assay [2] (setting [7]), 0.358 ± 0.039; in assay [3] (setting [8]) it was 0.161 ± 0.0063; in assay [3] (setting [9]), 0.165 ± 0.011; in assay [4] (setting [10]), 0.384 ± 0.012. The growth in assay [4] (setting [11]) is 0.118 ± 0.019.

`C[C@@H](O)[C@H]1C(=O)N2C(C(=O)O)=C(SCCNC=N)C[C@H]12` [Imipenem]: the growth in assay [1] came to 0.216 ± 0.0037; in assay [2] (setting [6]), 0.296 ± 0.1; in assay [2] (setting [7]) it was 0.37 ± 0.065; in assay [3] (setting [8]) it was 0.198 ± 0.012; in assay [3] (setting [9]) it was 0.231 ± 0.015; in assay [4] (setting [10]), 0.165 ± 0.11. The molecule further came in with a growth in assay [4] (setting [11]) of 0.111 ± 0.011.

In the case of `Cc1ccc(C)c(OCCCC(C)(C)C(=O)O)c1` [Gemfibrozil], the growth in assay [1] came out at 0.2143 ± 0.0012; in assay [2] (setting [6]), 0.202 ± 0.051; in assay [2] (setting [7]) it was 0.214 ± 0.0039; in assay [3] (setting [8]), 0.161 ± 0.029; in assay [3] (setting [9]), 0.195 ± 0.055; in assay [4] (setting [10]) it was 0.354 ± 0.037. This molecule also showed a growth in assay [4] (setting [11]) of 0.261 ± 0.011.

For `Oc1ccc(OCc2ccccc2)cc1` [Monobenzone], the growth came to 0.176 ± 0.0053 in assay [1]; 0.314 ± 0.099 in assay [2] (setting [6]); 0.325 ± 0.025 in assay [2] (setting [7]); 0.2 ± 0.0057 in assay [3] (setting [8]); 0.21 ± 0.017 in assay [3] (setting [9]); 0.395 ± 0.019 in assay [4] (setting [10]). The molecule also displayed a growth in assay [4] (setting [11]) of 0.304 ± 0.018.

Turning to `CCCCC(CC)CNC(=N)NC(=N)NCCCCCCNC(=N)NC(=N)NCC(CC)CCCC` (stereo not given) [Alexidine dihydrochloride], the growth stood at 0.0519 ± 0.0017 in assay [1]; 0.0536 ± 0.00095 in assay [2] (setting [6]); 0.0584 ± 0.0047 in assay [2] (setting [7]); 0.0749 ± 0.029 in assay [3] (setting [8]); 0.071 ± 0.014 in assay [3] (setting [9]); 0.0695 ± 0.012 in assay [4] (setting [10]). In assay [4] (setting [11]), this molecule registered a growth of 0.0779 ± 0.013.

Consider `CCN1CCN(C(=O)N[C@@H](C(=O)N[C@@H]2C(=O)N3[C@@H]2SC(C)(C)[C@@H]3C(=O)O)c2ccccc2)C(=O)C1=O` [Piperacillin sodium salt], for which the growth in assay [1] was 0.237 ± 0.0061; in assay [2] (setting [6]), 0.328 ± 0.021; in assay [2] (setting [7]) it was 0.4754 ± 0.0046; in assay [5], 0.508 ± 0.061; in assay [4] (setting [10]) it was 0.405 ± 0.013; in assay [4] (setting [11]) it was 0.354 ± 0.011.

On to `COc1cc(C)nc(-n2nc(C)cc2OC)n1` [Epirizole], for which the growth came out at 0.2428 ± 0.0024 in assay [1]; 0.342 ± 0.051 in assay [2] (setting [6]); 0.465 ± 0.042 in assay [2] (setting [7]); 0.192 ± 0.025 in assay [3] (setting [8]); 0.238 ± 0.054 in assay [3] (setting [9]); 0.421 ± 0.011 in assay [4] (setting [10]). In assay [4] (setting [11]), this molecule gave a growth of 0.27 ± 0.12.
